{"source": "PubChem BioAssay AID1345083", "about": "(National Center for Advancing Translational Sciences (NCATS), 2018)", "note": "In all, about 94,000 compounds went through this assay and about 6,200 (6.6%) were called active. Another 31% or so got no clear call; they are omitted. What follows is part of a selection rich in actives, with near analogues and random picks from the rest. A number with no mark means an inactive call. Calls follow the shape of the dose curve; as a rule, active = well fitted inhibition curve with a large enough effect; inconclusive = small, poorly fitted or top-dose-only effect; inactive = flat fitted curve, though single readings scatter. % is scaled to controls: 0 for no effect and ±100 for the full control effect; potency is read from the fitted curve at half-maximal effect."}
{"test": "Cytotoxic Profiling in HEK 293 Cell Line of Diverse Libraries Using Quantitative High-Throughput Screening; also: nearly all actives have a fitted effect of over 60% in size", "details": "HEK 293 viability, ATP luminescence (CellTiter-Glo), 48-72 h; series mostly up to 115 µM; activity change, negative = cytotoxicity: at the top concentration", "how_it_was_run": "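Viability of HEK 293 cells, plated at 250 cells/well, was judged by cellular ATP after compound treatment for 48 or 72 hr. Luminescence was imaged 10 min after CellTiter-Glo addition at room temperature.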"}
{"smiles": "O=C(Nc1ccc(F)cc1)c1ccc2nc(-c3cccnc3)oc2c1", "activity change, negative = cytotoxicity": "-10.8% [at 172 µM]"}
{"smiles": "CC(C)C(=O)Nc1ccc(C2(C(=O)NCCN3CCCCC3)CCCCC2)cc1", "activity change, negative = cytotoxicity": "-15.8%"}
{"smiles": "COc1ccccc1C(=O)NCC1COc2ncncc2C(=O)N1Cc1ccccc1", "note": "(stereo unspecified)", "activity change, negative = cytotoxicity": "-0.379% [at 172 µM]"}
{"smiles": "COc1cccc(CC(=O)N2CCC(CC3CC3)(NC(=O)c3ccccc3)CC2)c1", "activity change, negative = cytotoxicity": "-16.1%"}
{"smiles": "Fc1ccccc1-c1n[nH]c2c1CN(Cc1cccc3c1OCO3)CC2", "Potency": "44.7 µM (active)"}
{"smiles": "O=C(Nc1ccccc1Cl)N1CCC(Oc2ncccc2C(=O)N2CCCCC2)C1", "note": "(stereo unspecified)", "activity change, negative = cytotoxicity": "-19.7%"}
{"smiles": "Cc1nccnc1N1CCC(c2nnc(CN3CCCC3)n2C)CC1", "activity change, negative = cytotoxicity": "-7.58%"}
{"smiles": "C=CCn1cc2c3c(cccc31)[C@H](CC(C)C)N[C@H](C(=O)NCC1CC1)C2", "Potency": "79.4 µM (active)"}
{"smiles": "Cc1nc(CCNC(=O)C2CCCN(c3nc(-c4ccccc4)nc4c3CCC4)C2)n[nH]1", "note": "(stereo unspecified)", "activity change, negative = cytotoxicity": "-3.49%"}
{"smiles": "Cn1cc(-c2ccsc2)c2nc(CN3CCNC(=O)C3)cn2c1=O", "activity change, negative = cytotoxicity": "-1.38% [at 172 µM]"}
{"smiles": "COCc1nnc2n1CCC(NC(=O)NCCc1ccccc1)CC2", "note": "(stereo unspecified)", "activity change, negative = cytotoxicity": "-2.98%"}
{"smiles": "O=C(CCn1ccn2nc3c(c2c1=O)CCCC3)Nc1ccc(F)cc1Cl", "activity change, negative = cytotoxicity": "-2.23%"}
{"smiles": "Cc1cc2ncc(C(=O)NCc3cccnc3)cn2n1", "outcome": "inactive [at 172 µM]"}
{"smiles": "CC(=O)NC1CN(c2ccnc3ccnn23)C1", "outcome": "inactive"}
{"smiles": "CN1CCN(C(=O)c2ccc3nnc(C(C)(C)C)n3c2)CC1", "activity change, negative = cytotoxicity": "0.0478% [at 172 µM]"}
{"smiles": "CCCn1c(C)cnc1C1CCN(C(=O)C2CCCC2)C1", "note": "(stereo unspecified)", "outcome": "inactive"}
{"smiles": "CN(C)C(=O)c1nc(-c2cccnc2)c2ccccn12", "activity change, negative = cytotoxicity": "1.69% [at 172 µM]"}
{"smiles": "Cn1cnc(S(=O)(=O)N[C@@H]2CCOC[C@H]2Oc2ccc(C(N)=O)cc2)c1", "activity change, negative = cytotoxicity": "3.24%"}
{"smiles": "CC(C)OCCCNC(=O)c1cc(-c2ccc(C(F)(F)F)cc2)nc2c1cnn2C", "Potency": "44.7 µM (active)"}
{"smiles": "Cc1noc(C)c1C(=O)N[C@@H]1CN(c2ccncn2)C[C@H]1CN(C)C", "activity change, negative = cytotoxicity": "-7.32%"}
{"smiles": "CCn1cc(CN2CCOc3ccc(C(=O)NCc4ccccc4F)cc3C2)cn1", "outcome": "inactive"}
{"smiles": "O=C(c1cccnc1)N1CCC(c2nnc(Cn3cccn3)n2C2CC2)CC1", "outcome": "inactive"}
{"smiles": "COc1ccc(-c2ccc3c(n2)CN(CCOc2ccccc2)C(=O)CO3)cc1F", "Potency": "79.4 µM (active)"}
{"smiles": "CCN(CC)C1CCOC2(CCN(C(=O)c3ccncc3)CC2)C1", "note": "(stereo unspecified)", "activity change, negative = cytotoxicity": "-7.62%"}
{"smiles": "Cn1cc(CN2CCN(Cc3ccccc3)CC2)ccc1=O", "activity change, negative = cytotoxicity": "-24.9%"}
{"smiles": "Cc1ccc(NC(=O)[C@@H]2CNC[C@H](C(=O)NCc3ccccn3)C2)cn1", "outcome": "inactive"}
{"smiles": "CC1=C[C@@H](CNC(C)C)[C@H](C(C)C)C[C@H]1Cc1nnc(-c2ccc(C)cc2)o1", "Potency": "70.8 µM (active)"}
{"smiles": "CCCc1nc(NCC(c2ccccn2)N2CCOCC2)c2cnn(C)c2n1", "note": "(stereo unspecified)", "activity change, negative = cytotoxicity": "-0.509%"}
{"smiles": "Cc1cccc(Cl)c1NC(=O)Cn1c(C)cc2nc3n(c(=O)c21)CCCCC3", "activity change, negative = cytotoxicity": "-4.66%"}
{"smiles": "O=C(N1CCCC1c1nc(CCOCC2CC2)no1)C1(c2ccccc2)CC1", "note": "(stereo unspecified)", "activity change, negative = cytotoxicity": "-12.4%"}
{"smiles": "O=C(CCc1cc(Cl)no1)NCCc1noc(C2CC2)n1", "activity change, negative = cytotoxicity": "-22.8%"}
{"smiles": "CN1C[C@@H](NC(=O)c2ccccc2)C[C@H]1c1nc(-c2ccccc2)no1", "activity change, negative = cytotoxicity": "-13.3% [at 172 µM]"}
{"smiles": "O=C(Cc1cccnc1)N1CCCC(c2nc(CCOCC3CCCC3)no2)C1", "note": "(stereo unspecified)", "activity change, negative = cytotoxicity": "-14.1%"}
{"smiles": "COC(=O)N1CCN(C(=O)c2cccc(-c3ccccc3OC)c2)CC1", "Potency": "63.1 µM (active)"}
{"smiles": "Cc1cc(C)n(CC(=O)N2CCCC3(C2)Nc2cccnc2NC3=NC2CCCC2)n1", "note": "(stereo unspecified)", "activity change, negative = cytotoxicity": "-12.2%"}
{"smiles": "CCN1CCC(N2CC[C@H](CO)[C@H](N(C)C)C2)CC1", "activity change, negative = cytotoxicity": "-0.762%"}
{"smiles": "Cn1ncc2c(C(=O)NCc3ccc(F)cc3F)cc(-c3ccccc3C(F)(F)F)nc21", "Potency": "31.6 µM (active)"}
{"smiles": "O=C1Nc2cnccc2C2(CCN(C(=O)c3ccccc3F)C2)O1", "note": "(stereo unspecified)", "activity change, negative = cytotoxicity": "-11.1% [at 172 µM]"}
{"smiles": "CN1C[C@H](NS(C)(=O)=O)CCC[C@@H](C(=O)N(C)Cc2cccnc2)CC1=O", "activity change, negative = cytotoxicity": "1.06% [at 172 µM]"}
{"smiles": "O=C(O)CCC(=O)N1CCOC2(CCN(C(=O)c3ccccc3)CC2)C1", "activity change, negative = cytotoxicity": "-11%"}
{"smiles": "CC1(C)[C@H](Cc2cc(CC3CCCCC3)on2)C[C@@H]1NC1CCOCC1", "Potency": "28.2 µM (active)"}
{"smiles": "O=C(NCC1CC1)C1CCCN(C2CCN(Cc3ccncc3)CC2)C1", "note": "(stereo unspecified)", "activity change, negative = cytotoxicity": "-7.71%"}
{"smiles": "Cc1ccc(-c2cc(N3CCC(CNC(=O)c4ccc(N(C)C)cc4)CC3)n[nH]2)cc1", "activity change, negative = cytotoxicity": "-2%"}
{"smiles": "CCCCCC(=O)Nc1nc2c(s1)C[C@@H]1[C@](C)(CO)[C@H](O)CC[C@@]1(C)[C@@H]2CC(=O)N1CCC(C(N)=O)CC1", "activity change, negative = cytotoxicity": "0.324%"}
{"smiles": "Cc1cccc(NC(=O)N2CC(Oc3ccc(-c4nc(C)no4)cc3)C2)c1", "activity change, negative = cytotoxicity": "-12.5%"}
{"smiles": "CCCCc1cc(C[C@H]2CNCC[C@H]2CC(=O)N(CC)CC)no1", "activity change, negative = cytotoxicity": "-22.1% [at 172 µM]"}
